PubChem BioAssay (NCI)
Compounds without any hit were thinned out: in the full panel of roughly 79,000, 15% have a hit. Cut-off read from the data, not from the text of the source: active = growth inhibition above about 70%; inactive = the rest.

Key:
[1] = NCI Yeast Anticancer Drug Screen. Data for the rad50 strain (AID 155);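 note: 0% = growth of vehicle-only cultures of the same strain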; conditions: S. cerevisiae rad50 strain growth inhibition; at 50.0 µM; stronger effect = higher value
Procedure, shortened: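 Yeast carrying a defined DNA repair defect were exposed to test compounds, and growth was compared with vehicle-treated controls to give percent inhibition.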

[2] = NCI Yeast Anticancer Drug Screen. Data for the mec2-1 strain (AID 157); conditions: S. cerevisiae mec2-1 strain, at 50.0 µM, stronger effect = higher value
Procedure, shortened: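 mec2-1 yeast strain, carrying an alteration in DNA damage repair or cell cycle control, was exposed to compounds; growth inhibition was measured relative to vehicle-treated controls.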

[3] = NCI Yeast Anticancer Drug Screen. Data for the sgs1 mgt1 strain (AID 161);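 note: 0% = growth of cultures given vehicle only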; conditions: S. cerevisiae sgs1 mgt1 strain, at 50.0 µM, stronger effect = higher value
Procedure, shortened: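 Percent growth inhibition was derived by comparing compound-exposed mutant yeast with vehicle-exposed cultures. The strain carries alterations in DNA damage repair.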

[4] = NCI Yeast Anticancer Drug Screen. Data for the cln2 rad14 strain (AID 165);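 note: 0% = growth equal to vehicle treated cultures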; conditions: S. cerevisiae cln2 rad14 strain, at 50.0 µM, stronger effect = higher value
Procedure, shortened: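 Yeast carrying cln2 and rad14 alterations (cell cycle control and DNA damage repair) were exposed to compounds. Growth inhibition was measured against vehicle-treated controls.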

[5] = NCI Yeast Anticancer Drug Screen. Data for the bub3 strain (AID 167); conditions: S. cerevisiae bub3 mutant strain, at 50.0 µM, stronger effect = higher value
Procedure, shortened: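 Compounds were applied to a genetically altered yeast strain carrying a cell-cycle control defect. Growth inhibition was scored against vehicle-treated controls.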

[6] = NCI Yeast Anticancer Drug Screen. Data for the mlh1 rad18 strain (AID 175); conditions: S. cerevisiae mlh1 rad18 strain growth inhibition; at 50.0 µM; stronger effect = higher value
Procedure, shortened: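 Growth inhibition of the yeast strain was measured after compound exposure and expressed relative to vehicle-treated controls. The strain carries defined defects in DNA damage repair.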

Measured: growth inhibition

CCOC(=O)C(Br)CN1C(=O)c2ccccc2C1=O (stereo unspecified)
inactive: [1] 5.5% | [2] -7.1% | [3] -5.35% | [4] 12.6% | [5] 42% | [6] 13.6%

CCC(C)NC(=O)c1ccc(Cl)cc1Cl (stereo unspecified)
inactive: [1] 15.8% | [2] -18.5% | [3] -12.7% | [4] -68.5% | [5] -28.9% | [6] -22.6%

O=C(O)C1C2CCC(O2)C1C(=O)Nc1cccc2cccnc12 (stereo unspecified)
inactive: [1] 15.3% | [2] 12.4% | [3] -10.2% | [4] -1.15% | [5] 22.5% | [6] 17.8%

c1ccc2c(c1)CCc1ccccc1N=N2
inactive: [1] -8.1% | [2] -1.55% | [3] -17.1% | [4] -30.4% | [5] -1.4% | [6] 5.35%

C/C(=N\N)c1ccc(Cl)cc1O
inactive: [1] 7.45% | [2] -34.2% | [3] 7.2% | [4] 4.25% | [5] 3.5% | [6] 16%

CCN(CC)C(=O)c1cccc2c1OCO2
inactive: [1] -17.7% | [2] 13.6% | [3] 2.35% | [4] 0.25% | [5] 1.4% | [6] -9.6%

N#C/C(=C\c1ccc(Cl)cc1)C(=O)c1ccccc1
inactive: [1] 9.4% | [2] 12.8% | [3] 29.8% | [4] 20.9% | [5] 6.95% | [6] 22.7%

CCOP(=O)(OCC)OC1CC(n2cnc3c(N(CC)CC)ncnc32)OC1CO[Si](C)(C)C(C)(C)C (stereo unspecified)
inactive: [1] 19.1% | [2] 8.65% | [3] 54% | [4] 38.8% | [5] 47.9% | [6] -16.1%

O=C1c2ccccc2C2(O)Nc3c(ccc4ccccc34)C12O (stereo unspecified)
inactive: [1] 2% | [2] -3.3% | [3] 10.6% | [4] -3.8% | [5] -16.9% | [6] 15.4%

CSCC1CC(c2ccc(Cl)cc2)=NO1 (stereo unspecified)
inactive: [1] 27.8% | [2] 6.8% | [3] 1.05% | [4] -1.4% | [5] 0.45% | [6] 32.6%

O=C(CP(=O)(c1ccccc1)c1ccccc1)c1cccc(C(=O)CP(=O)(c2ccccc2)c2ccccc2)c1
inactive: [1] -6.35% | [2] -10.1% | [3] -7.05% | [4] -15.7% | [5] -21.1% | [6] -2.4%

Nc1cccc2c1C(=O)OC2=O
inactive: [1] -6.6% | [2] -6.2% | [3] -10.2% | [4] -5.7% | [5] -3.45% | [6] 3.85%

CN(C)C(=O)C1C2C=CC(CCC2)C1C(=O)N(C)C (stereo unspecified)
inactive: [1] 13.1% | [2] 15.6% | [3] 15.8% | [4] 13.7% | [5] 15.7% | [6] 14.1%

CCCCNc1nnc(N)s1
inactive: [1] 4.65% | [2] -24.2% | [3] -10.3% | [4] -34.5% | [5] -2.2% | [6] -27.9%

COC1CCC(/C(C#N)=C/C2CCC(NC(C)=O)CC2)CC1 (stereo unspecified)
inactive: [1] 3.95% | [2] 0.65% | [3] 25.9% | [4] 1% | [5] 22.1% | [6] 5.2%

Oc1ccccc1CNc1ncc(Cl)cc1Cl
inactive: [1] 24.9% | [2] 16% | [3] 26.8% | [4] -5.15% | [5] 39.1% | [6] 19.4%

C/C(=N/NC(N)=O)c1c(C)c(Cl)cc(Cl)c1OCCCC(C)C
inactive: [1] -8.1% | [2] -3.05% | [3] 0.45% | [4] -6.1% | [5] 22.9% | [6] -10.6%

CCC(=O)c1c(O)c2ccccc2oc1=O
inactive: [1] -21.1% | [2] 9.45% | [3] -5.2% | [4] -4.1% | [5] 11.8% | [6] 8.1%

CCCn1c(C)nc2cc(C)cc(N)c21
inactive: [1] 19.2% | [2] 20.4% | [3] 11% | [4] -17.4% | [5] -1.15% | [6] 1.7%

CN(C)c1ccc2c(SCC(=O)OCC(=O)C3(O)CCC4C5CCC6=CC(=O)C=CC6(C)C5C(O)CC43C)c3ccc(N(C)C)cc3nc2c1 (stereo unspecified)
inactive: [1] 42.6% | [2] 45.4% | [3] 57.2% | [4] 60% | [5] 42.2% | [6] 60.9%

Ic1ccc(-c2ccccc2)cc1
inactive: [1] -2.95% | [2] -7.7% | [3] 12.1% | [4] -57.7% | [5] 34% | [6] 29.7%
